Screens as filed in PubChem BioAssay.
ERK AVP block – vasopressin-driven ERK pathway inhibition; HEK293-V1b, vasopressin-stimulated pERK AlphaScreen; AID 995; Potency, µM (highest dose often 57.5 µM), without a hit: at the top dose activity, negative = inhibition, most hits filed as inhibitors; actives 0.99% (n = 72,000); also: nearly all actives have a fitted effect of over 55% in size
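Overnight-seeded V1b-HEK293 cells in 1% FBS got compound, then vasopressin (25 nM final, 5 min, 37C), then lysis buffer. AlphaScreen detection of phospho-ERK; activity normalized to basal and full-stimulation controls.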
HADH2 inhib – HADH2 (human) dehydrogenase inhibition; recombinant HADH2, NADH fluorescence, beta-hydroxybutyryl-CoA; Potency, µM (highest dose often 57.1 µM), for inactives: at the top dose activity change, negative = inhibition, actives largely listed as inhibitors; actives 3.4% (n = 73,000); also: nearly all actives have a fitted effect of over 60% in size
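Read-out: 360 nm excitation, 450 nm emission, kinetic over 4 min. Conditions: His-tagged human HADH2 20 nM, pH 9.0 Tris with Tween-20, 1 mM NAD+, 90 uM beta-hydroxybutyryl-CoA.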
FLuc inh – inhibitors of firefly luciferase | actives 2.2% (n = 72,000) | Potency, µM (titrated, usually from 57.1 µM), without a hit: at the top dose activity change, negative = inhibition, hits mostly inhibitors | purified firefly luciferase, luminescence, 8 min | AID 411 | P08659; also: nearly all actives have a fitted effect of over 40% in size
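Titration-based qHTS; buffer 50 mM imidazole pH 7.2, 50 mM KCl, 7 mM MgCl2, 10 uM ATP, 0.01% Tween 20, 0.05% BSA; luciferase/luciferin detector mix added after compound; 8 min, ambient; luminescence.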
HSD17B inh – blocks hydroxysteroid 17-beta dehydrogenase activity; Potency, µM (titrated, usually from 57.1 µM), inactives show at the top dose activity change, negative = inhibition, usual class: inhibitors; Q99714; actives 7.6% (n = 75,000); recombinant HSD17B10, NADH fluorescence kinetic;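 also: the protocol describes HADH2 (HSD17B10) and not the HSD17B4 of the title; nearly all actives have a fitted effect of over 70% in size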
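20 nM HADH2, pH 9.0 Tris/Tween; cpd preinc 15 min RT; start w/ 1 mM NAD+ + 90 uM b-hydroxybutyryl-CoA; kinetic fluor ex360/em450 q30s x 4 min; delta last-first.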
PK Bst – modulators of Bacillus stearothermophilus pyruvate kinase | purified pyruvate kinase, luminescence ATP production; ribose 5-phosphate activator present at AC10 | Potency, µM | actives 1.2% (n = 51,000) | AID 361; in the data active = potency below about 11 µM; inconclusive = mostly about 12 µM to 25 µM;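 the screen sought inhibitors and activators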;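 also: scaled between full activation by ribose 5 phosphate and full inhibition by luteolin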
15-hLO inh – blocks human 15-lipoxygenase activity; purified 15hLO-1, xylenol orange hydroperoxide absorbance; Potency, µM (doses to about 57.1 µM), inactives show at the highest dose activity change, negative = inhibition, most hits filed as inhibitors; P16050; actives 1.4% (n = 74,000); AID 887; also: nearly all actives have a fitted effect of over 55% in size
Target sequence (P16050 whole entry, looked up): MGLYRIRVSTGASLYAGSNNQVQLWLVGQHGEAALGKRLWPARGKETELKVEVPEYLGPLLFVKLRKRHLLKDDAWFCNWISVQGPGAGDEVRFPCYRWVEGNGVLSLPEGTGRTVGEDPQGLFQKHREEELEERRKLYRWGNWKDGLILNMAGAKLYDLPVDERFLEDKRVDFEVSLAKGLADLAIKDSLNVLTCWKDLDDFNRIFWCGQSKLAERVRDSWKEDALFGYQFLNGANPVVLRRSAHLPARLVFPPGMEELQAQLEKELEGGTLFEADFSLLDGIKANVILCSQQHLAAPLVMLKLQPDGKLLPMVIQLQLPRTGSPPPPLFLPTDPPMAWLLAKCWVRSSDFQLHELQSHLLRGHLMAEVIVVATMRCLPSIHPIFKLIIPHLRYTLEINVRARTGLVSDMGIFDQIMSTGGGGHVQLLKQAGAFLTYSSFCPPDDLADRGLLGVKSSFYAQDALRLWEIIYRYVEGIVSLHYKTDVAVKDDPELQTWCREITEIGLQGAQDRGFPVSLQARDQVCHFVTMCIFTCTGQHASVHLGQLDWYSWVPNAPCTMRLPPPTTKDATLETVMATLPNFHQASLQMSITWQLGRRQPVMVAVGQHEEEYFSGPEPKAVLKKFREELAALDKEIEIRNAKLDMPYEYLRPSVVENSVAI
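Inhibition is scored from a chromogenic endpoint. After 15 min enzyme-compound contact, arachidonic acid (50 uM final) reacts 6 min with 40 nM 15hLO-1 at room temperature, then Fe-XO reagent is added for 30 min and absorbance ratio recorded.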
* = called active by the depositor; i = inactive; ? = inconclusive; . = no result shown; ! = repeats disagree; [ ] = remark or other dose. Rows were chosen to be rich in hits. Some 11% of all compounds tested hit in one or more screens of this group. Unless noted, calls follow the shape of the dose curve; as a rule, active = well fitted curve in the direction sought with a large enough effect; inconclusive = small, poorly fitted or top-dose-only effect, or another doubt; inactive = no such curve, though single readings can be large; an effect the other way counts as inactive or inconclusive. Unless noted, % is scaled to controls: 0 for no effect and ±100 for the full control effect; potency is read from the fitted curve at half-maximal effect.

SMILES | ERK AVP block | HADH2 inhib | FLuc inh | HSD17B inh | PK Bst | 15-hLO inh
CCn1c(SCC(=O)N2CCCCC2)nnc1-c1ccc(S(=O)(=O)N2CCN(C)CC2)cc1 | -4% | 9% | 3% | 25µM* | >57 | 2%
CCCn1c(=O)c(C)cn2nc(N)nc12 | -22% | -83% | -1% | 25µM* | . | -10%[25.6 µM]
Cc1cc(=O)oc2cc(OC(C)C(=O)N3CCCc4ccccc43)ccc12 (configuration not stated) | -25% | 13% | -5% | 20µM* | >57 | -30%
N#Cc1c(NC(=O)C(F)(F)F)sc2c3c(=O)c4ccccc4c(=O)c=3oc3ccccc3c12 | -1%[11.5 µM] | -27%[11.4 µM] | -1%[11.4 µM] | -21%[11.4 µM] | . | -16%[11.4 µM]
O=C(c1cc(-c2cccs2)on1)N1CCOCC1 | 2% | -10% | ? | -19% | . | 0%
Cc1cc(Cl)nc(NC(=O)CSc2ccc(Cl)cc2)n1 | -5%[11.5 µM] | 14%[11.4 µM] | 5%[11.4 µM] | 5%[11.4 µM] | . | 7%[11.4 µM]
Nc1ncnc2c1nc(Br)n2[C@@H]1O[C@H]2COP(=O)(O)O[C@@H]2[C@H]1O | 6% | -9% | 2% | -4% | . | 7%
CCc1c2c(nc3cccc(C(C)C)c13)-c1cccc(=O)n1C2 | -5% | i | . | 10µM* | . | .
Cc1nc2cc(Cl)ccc2n1CCO | -5% | 1% | -1% | -8% | >57 | 11%
O=C(Nc1ccc2c(c1)OCCO2)c1ccc2nccnc2c1 | -5% | -2% | 10µM* | -10% | ? | 4%
CCCc1cc(=O)oc2cc(C)cc(OC(=O)c3ccco3)c12 | -16% | 2%[11.4 µM] | 2% | -2% | . | 2%[11.4 µM]
CCCn1c(C)nc2c(NC(C)CCCN(CC)CC)nc(C)nc21 (configuration not stated) | -17% | 4% | . | 2% | . | ?
COc1ccc(CNc2ncnc3ccc(-c4ccc5c(c4)OCO5)cc23)c(OC)c1 | ? | ? | 0%[2.29 µM] | 25µM* | . | ?
CCN(Cc1cc2ccccc2[nH]c1=O)C(=O)C1CCCCC1 | -20% | -8% | -3% | -15% | >57 | -13%
Cc1cc2n(n1)C(c1sccc1C)Nc1c(C)cccc1-2 (configuration not stated) | 11% | -2% | 1% | 20µM* | >57 | -3%
CC(C)(C)c1ccc(C(=O)/C=C2\NC(=O)CS2)cc1 | ? | -6% | 2.5µM* | -8% | 3.3* | 4%
CCOC(=O)c1sc(C)c2c1NC(C)(c1cccs1)NC2=O (configuration not stated) | 0% | ? | -1% | 32µM* | >57 | -5%
CCCC(=O)Nc1ccc(NC(=O)c2ccccn2)cn1 | 14% | -6% | 20µM* | 0% | . | -3%
COc1ccc(-c2nnc(SCC(=O)/C(C#N)=C(\C)N)o2)cc1 | 11% | -5% | 5µM* | -13% | . | -3%
Cc1ccc(-c2nc3cnccn3c2Nc2ccc3c(c2)OCCO3)o1 | ? | -9% | -25% | ? | >57 | 25µM*
Cc1ccc(NS(=O)(=O)c2cc(C(=O)O)ccc2Cl)cc1C | . | 2% | . | -1% | . | 2%
CC1=C(C#N)C(c2cccnc2)C2=C(CC(C)(C)CC2=O)N1 (configuration not stated) | 9% | ? | 2% | 25µM* | . | -15%
O=c1c(-c2ccc(O)cc2)coc2c(C3OC(CO)C(O)C(O)C3O)c(O)ccc12 (configuration not stated) | 7% | . | . | 32µM* | . | -3%
O=C(c1cc2c(s1)-c1ccccc1OC2)N1CCN(c2ccccn2)CC1 | 25µM* | 0% | 1% | 32µM* | . | -5%
O=C1CN2CCN(CC2)CC(=O)Nc2ccc(cc2)S(=O)(=O)c2ccc(cc2)NC(=O)CN2CCN(CC2)CC(=O)Nc2ccc(cc2)S(=O)(=O)c2ccc(cc2)N1 | 10%[11.5 µM] | 6%[11.4 µM] | 0%[11.4 µM] | -9%[11.4 µM] | . | 14%[11.4 µM]
SMILES | ERK AVP block | HADH2 inhib | FLuc inh | HSD17B inh | PK Bst | 15-hLO inh
O=C(N/N=C1/C[C@@H](O)[C@@H](O)[C@@H]2[C@H]3C(=O)N(c4ccc(F)cc4F)C(=O)[C@@H]3CC[C@@H]12)OCc1ccccc1 | 4%[11.5 µM] | -9%[11.4 µM] | 3%[11.4 µM] | -5%[11.4 µM] | . | 4%[11.4 µM]
Cc1oc2cc3oc(=O)c4c(c3cc2c1C)CCC4 | -5% | 9% | 1% | -4% | >57 | 4%
O=S(=O)(c1ccccc1)N1CCC[C@@]2(CCN(c3ccccc3)C2)C1 | -13% | 4% | 0%[11.4 µM] | -17% | . | -17%
O=c1[nH]c(NCCO)nc2c1C1(CCCCC1)Cc1ccccc1-2 | -18% | ? | 1% | 32µM* | >57 | -20%
CCCC(=O)N(c1ccc2oc(=O)sc2c1)S(=O)(=O)c1ccccc1 | -27% | 32µM* | -9% | 25µM* | >57 | 25µM*
O=c1c(-c2ccccc2)coc2c(CN3CCCC3)c(O)ccc12 | -13% | 32µM* | 1% | 25µM* | >57 | 5%
COC(=O)c1cnn2c3c(c(C)nc12)CCCC3 | -3% | ? | ? | 32µM* | . | 8%
Nc1nc(CSc2ccccn2)nc(Nc2ccccc2)n1 | -20% | -7% | 20µM* | -2% | . | -4%
Cc1n[nH]c(=O)[nH]c1=O | -7%[25.7 µM] | 0%[25.6 µM] | 3%[25.5 µM] | 6%[25.6 µM] | . | 9%[25.6 µM]
C/C=C(/C)C(=O)OC1C(OC(C)=O)[C@@]2(CO)C(O)C[C@@]3(C)C(=CCC4[C@@]5(C)CCC(OC6OC(C(=O)O)[C@@H](O[C@@H]7OC(CO)C(O)C(O)C7O)C(O)[C@H]6O[C@@H]6OC(CO)C(O)C(O)C6O)[C@](C)(CO)C5CC[C@@]43C)C2CC1(C)C (some centres not stated) | ? | . | . | -13% | . | -3%
C/C(=C1/SC(=S)N(CCC(=O)O)C1=O)c1ccc(O)cc1 | -26% | 32µM* | 2% | ? | . | ?
CCCOC(=O)c1ccc(Nc2cc(C)nc3ncnn23)cc1 | -17% | -5% | 1% | -6% | 11* | 12%
CN(C)CCCNc1oc(-c2ccccc2)nc1C#N | -12% | 25µM* | -1% | 25µM* | >57 | 5%
COc1cccc(Cn2c(=O)c(-c3ccc(F)cc3)nc3cnc(N(C)C)nc32)c1 | 1% | 2% | 1%[11.4 µM] | 10µM* | . | -9%
CCC(C)=O | 1% | -2% | . | 2% | . | -1%
Cc1noc(C)c1-c1cc(NC2CC2)ncn1 | -5% | 25µM* | 3%[2.29 µM] | ? | . | ?
CC1(C)CCCN(C(=O)c2coc(=O)c(Br)c2)C1 | 11% | 13µM* | 1% | 32µM* | >57 | -5%
O=C(N[C@@H](c1ccccc1)[C@@H]1C[C@H]1C(=O)NCc1ccccc1)OCc1ccccc1 | 14% | 17% | . | 8% | . | .
O=C(c1cccn2c(=O)c3cc(Cl)ccc3nc12)N1CCOCC1 | -18% | 4% | 3% | 32µM* | >57 | 4%
COc1ccc(CCn2c(C)cc(C(=O)CSc3nnnn3C)c2C)cc1 | 2% | 6% | 2% | 3% | >57 | 5%
Cn1cccc1C(=O)N1CCC[C@@]2(CCN(c3ccccc3)C2)C1 | ? | 13% | -1%[11.4 µM] | 0% | . | -30%
